{"source": "PubChem BioAssay AID431", "about": "(Sanford-Burnham Center for Chemical Genomics, 2006)", "note": "About 1,100 (1.7%) of roughly 63,000 compounds were called active. Only a selection was taken, and actives are over-represented in it overall. Potency and affinity values are given separately. A number with no mark means an inactive call.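 How the source made its calls: active means compounds whose percent cytotoxicity in the single-dose primary screen, scaled between solvent and toxic-drug controls, exceeds 50; inactive means the rest.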", "data": [{"assay": "viability loss of HPDE-C7K cells – cell-based, fluorescence, HTS, primary screen (AID 431);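 further: 0% = DMSO solvent wells and 100% = doxorubicin-treated wells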", "conditions": "HPDE-C7K KRASV12 cells, Alamar Blue viability, 48 h; at 10 µM; stronger effect = higher value", "values": [{"smiles": "Cc1cccc(C2CC(c3ccccc3)Nc3ncnn32)c1", "note": "(centres undefined)", "cytotoxicity": "0%"}, {"smiles": "CCN1CCN(c2ccc(NC(=O)c3cccc4ncccc34)cc2)CC1", "cytotoxicity": "-12.5%"}, {"smiles": "CC(C)OC(=O)c1c(NC(=O)c2cccs2)sc2c1CCCC2", "cytotoxicity": "-3.4%"}, {"smiles": "C=CCNc1nc(-c2sc(NC(C)=O)nc2C)cs1", "cytotoxicity": "33%"}, {"smiles": "CNCCCC12CCC(c3ccccc31)c1ccccc12", "cytotoxicity": "73.1% (active)"}, {"smiles": "O=C(O)C1CCN(c2nc(-c3ccccc3)nc3c2oc2ccccc23)CC1", "cytotoxicity": "27.2%"}, {"smiles": "CCOC(=O)N1CCN(C(=O)CCS(=O)(=O)c2ccc(Br)s2)CC1", "cytotoxicity": "-3.8%"}, {"smiles": "CCOC(=O)c1c(N)sc(C(=O)N2CCOCC2)c1C", "cytotoxicity": "-10.1%"}, {"smiles": "CC1CCc2nc(NC(=O)CN3CCN(Cc4ccc5c(c4)OCO5)CC3)sc2C1", "note": "(centres undefined)", "cytotoxicity": "56.9% (active)"}, {"smiles": "CCSc1nnc(NC(=O)C(Cc2ccccc2)n2cccc2)s1", "note": "(centres undefined)", "cytotoxicity": "-0.8%"}, {"smiles": "COc1ccccc1-c1nn2c(-c3ccccc3Cl)nnc2s1", "cytotoxicity": "-7.7%"}, {"smiles": "O=C(NCc1ccc(F)cc1)c1cc2n(n1)C(C(F)(F)F)CC(C1CC1)N2", "note": "(centres undefined)", "cytotoxicity": "-22%"}, {"smiles": "Cc1ccc(C)c(S(=O)(=O)NCc2cccnc2)c1", "cytotoxicity": "52% (active)"}, {"smiles": "Cc1cc(C)c(C)c(S(=O)(=O)NCc2cccnc2)c1C", "cytotoxicity": "-6.4%"}, {"smiles": "CC1Cn2c(nnc2-c2ccc(F)cc2)S1", "note": "(centres undefined)", "cytotoxicity": "11.1%"}, {"smiles": "Cn1c(Sc2nc3ccccc3n2C)nc2ccccc21", "cytotoxicity": "21.7%"}, {"smiles": "CC(=O)Nc1ccc(NC(=O)c2ccccc2F)cc1", "cytotoxicity": "8.8%"}, {"smiles": "Cc1ccc(-c2csc3ncnc(-n4nc(C)cc4N)c23)cc1", "cytotoxicity": "-8.1%"}, {"smiles": "Cc1ccc(/C(O)=C2\\C(=O)C(=O)N(c3cc(C)on3)C2c2cccc(Cl)c2)cc1", "note": "(centres undefined)", "cytotoxicity": "55.9% (active)"}, {"smiles": "CCCCn1c(=N)n(CC(O)COc2ccccc2)c2ccccc21", "note": "(centres undefined)", "cytotoxicity": "13.3%"}, {"smiles": "c1ccc(-c2ccc(-n3ccnc3)cc2)cc1", "cytotoxicity": "2.4%"}, {"smiles": "COC(=O)C1=CN(CC2CCCO2)C=C(C(=O)OC)C1c1cc(OC)c(OC)c(OC)c1", "note": "(centres undefined)", "cytotoxicity": "9.3%"}, {"smiles": "O=C1CC(N2CCN(c3ccc(S(=O)(=O)N4CCCC4)cc3)CC2)C(=O)N1c1ccc(F)cc1", "note": "(centres undefined)", "cytotoxicity": "-0.7%"}, {"smiles": "COc1cccc(NC(=O)N2CCC(C(=O)Nc3ccc(C)cc3C)CC2)c1", "cytotoxicity": "-5.2%"}, {"smiles": "COc1ccccc1NC(=O)c1ccc(Cl)c(S(=O)(=O)N2CCOCC2)c1", "cytotoxicity": "-3.3%"}, {"smiles": "COc1ccc(-c2oc3ncnc(NCCCN4CCOCC4)c3c2-c2ccc(OC)cc2)cc1", "cytotoxicity": "107% (active)"}, {"smiles": "CCn1cc(/C=C(/C#N)S(=O)(=O)c2ccccc2)cn1", "cytotoxicity": "2.3%"}, {"smiles": "CCc1c(C)nc2ncnn2c1N1CCCC(C(=O)NCCc2ccccc2)C1", "note": "(centres undefined)", "cytotoxicity": "2.2%"}, {"smiles": "O=C(Nc1ccc(F)c(Cl)c1)c1ccc2c(=O)n3c(nc2c1)CCCCC3", "cytotoxicity": "-3.7%"}, {"smiles": "C=CCn1c(=O)c(C(=O)Nc2ccccc2C(=O)OCC)c(O)c2ccccc21", "cytotoxicity": "-8.6%"}, {"smiles": "CCCCNc1ncnc2c1cnn2-c1ccc(Cl)cc1", "cytotoxicity": "28.5%"}, {"smiles": "O=C(Nn1c(C2CC2)nc2ccccc2c1=O)c1ccco1", "cytotoxicity": "-1.6%"}, {"smiles": "CCOC(=O)N1CCN(c2cc(NCCC(=O)O)c3c4c(onc24)-c2ccccc2C3=O)CC1", "cytotoxicity": "61.7% (active)"}, {"smiles": "COC(=O)Cn1cnc2c(C#N)c3n(c2c1=O)CCCCC3", "cytotoxicity": "-14.2%"}, {"smiles": "COc1ccccc1C(=O)N1CCN(c2cccc(Cl)c2)CC1", "cytotoxicity": "31.3%"}, {"smiles": "CCCCNC(=O)c1sc(=S)n2c1[nH]c(=O)c1ccccc12", "cytotoxicity": "62.6% (active)"}, {"smiles": "C=CCn1c(SCC(=O)N2CCN(C(=O)c3ccco3)CC2)nc2sc(CC)cc2c1=O", "cytotoxicity": "-11.5%"}, {"smiles": "Cn1c(SCC2CCCO2)nnc1-c1ccncc1", "note": "(centres undefined)", "cytotoxicity": "-3.1%"}, {"smiles": "Cc1ccc(/C(C#N)=C\\c2cn(C)c3ccccc23)cc1", "cytotoxicity": "35.2%"}, {"smiles": "CCOc1cccc(-c2nc3cc(C)ccc3o2)c1", "cytotoxicity": "-4.3%"}, {"smiles": "COC(=O)C1=C(C)N=c2s/c(=C/c3ccoc3)c(=O)n2C1c1ccccc1", "note": "(centres undefined)", "cytotoxicity": "8.9%"}, {"smiles": "CCOC(=O)C(C)Oc1cccc2c(=O)n(CC(=O)NCc3ccc4c(c3)OCO4)ccc12", "note": "(centres undefined)", "cytotoxicity": "38.8%"}, {"smiles": "CCOC(=O)N1CCC(NC(=O)c2cc(S(=O)(=O)N3CCC4(CC3)OCCO4)ccc2F)CC1", "cytotoxicity": "-4.2%"}, {"smiles": "COc1ccc(CCNC(=O)c2cnn3cccnc23)cc1OC", "cytotoxicity": "-0.5%"}, {"smiles": "CC(C)(C)NC(=O)c1ccc(COc2ccccc2Br)o1", "cytotoxicity": "-20.3%"}, {"smiles": "Cn1c(C(=O)N2CCN(c3ncccn3)CC2)cc2c(=O)n(C)c3ccccc3c21", "cytotoxicity": "17.4%"}, {"smiles": "Cc1nn(-c2cccc(C(F)(F)F)c2)c(Cl)c1/C=N/n1cnnc1", "cytotoxicity": "3.5%"}, {"smiles": "Cn1cc(/C=N/n2cnc3scc(-c4ccccc4)c3c2=O)c2ccccc21", "cytotoxicity": "48.5%"}, {"smiles": "CCOc1ccc(NC(=O)N2CCC(n3c(=O)[nH]c4ccccc43)CC2)cc1", "cytotoxicity": "-0.2%"}, {"smiles": "N#Cc1cccc(C(c2nnnn2CCc2ccccc2)N2CCN(C3CCCCC3)CC2)c1", "note": "(centres undefined)", "cytotoxicity": "7.9%"}, {"smiles": "Cc1cccc(C)c1NC(=O)CSc1nnc(-c2ccoc2C)n1C", "cytotoxicity": "-5.8%"}, {"smiles": "COc1cc(C)c(C(C)C)cc1S(=O)(=O)N1CCN(C)CC1", "cytotoxicity": "-21.8%"}, {"smiles": "Cc1ccc(N(CC(=O)Nc2ccc3c(c2)OCCO3)S(=O)(=O)c2c(C)n[nH]c2C)cc1", "cytotoxicity": "9.8%"}, {"smiles": "C/C=C/COC(=O)c1[nH]c2c(c1C)C(=O)CC(c1ccco1)C2", "note": "(centres undefined)", "cytotoxicity": "69.1% (active)"}, {"smiles": "O=C(NC1=NCCS1)c1ccc2c(c1)C(=O)N(Cc1ccco1)C2=O", "cytotoxicity": "-7.1%"}, {"smiles": "O=C(Nc1ccc(N2CCN(C(=O)c3ccco3)CC2)c(Cl)c1)c1cccs1", "cytotoxicity": "-1%"}, {"smiles": "Cc1ccc(S(=O)(=O)N(CC(=O)NCc2ccncc2)C2CCCCC2)cc1", "cytotoxicity": "1.7%"}, {"smiles": "CCc1ccc2c(COC(=O)c3n[nH]c4ccccc34)cc(=O)oc2c1", "cytotoxicity": "17.5%"}, {"smiles": "CS(=O)(=O)N1CCc2cc(S(=O)(=O)Nc3ccc4oc5c(c4c3)CCCC5)ccc21", "cytotoxicity": "84.6% (active)"}, {"smiles": "COc1cccc(-c2nnc(NC(=O)c3ccccc3Br)o2)c1", "cytotoxicity": "24.6%"}, {"smiles": "CC1Oc2ccccc2N(CC(=O)c2cccc(Cl)c2)C1=O", "note": "(centres undefined)", "cytotoxicity": "-8.4%"}, {"smiles": "CC(NC(=O)NCC1CCCO1)(C(F)(F)F)C(F)(F)F", "note": "(centres undefined)", "cytotoxicity": "-11.1%"}, {"smiles": "COC(=O)c1c(C)[nH]c(C(=O)C(C)Sc2nnc(-c3cc(OC)c(OC)c(OC)c3)o2)c1C", "note": "(centres undefined)", "cytotoxicity": "11.4%"}, {"smiles": "COc1ccccc1Nc1nc(-c2cccs2)cs1", "cytotoxicity": "18.3%"}, {"smiles": "N[C@@H](Cc1ccc(O)c(I)c1)C(=O)O", "cytotoxicity": "-4.9%"}, {"smiles": "C=CCN1C(=Nc2ccccc2)SC/C1=C\\C(=O)OC", "cytotoxicity": "-1.6%"}, {"smiles": "CCn1c2ccccc2c2nnc(SCC(=O)NC(CC(C)C)C(=O)OC)nc21", "note": "(centres undefined)", "cytotoxicity": "2.3%"}, {"smiles": "CCN(CC)S(=O)(=O)c1ccc(NC(=O)Cn2cnc3ccccc3c2=O)cc1", "cytotoxicity": "-6.7%"}, {"smiles": "Cc1cc(NCCOCCO)n2ncc(-c3ccc(Cl)cc3)c2n1", "cytotoxicity": "75.4% (active)"}, {"smiles": "O=C(c1cc(-c2cccs2)on1)N1CCOCC1", "cytotoxicity": "2.8%"}, {"smiles": "Cc1cc(C(=O)OCC(=O)N2CC(C)CC(C)C2)c(C)o1", "note": "(centres undefined)", "cytotoxicity": "-1%"}, {"smiles": "COC(=O)c1c(NC(C)=O)sc2c1CCCC2", "cytotoxicity": "3.4%"}, {"smiles": "CC(=O)N1CCc2cc(S(=O)(=O)NC(CC(C)C)C(=O)Nc3ccc4c(c3)OCCO4)ccc21", "note": "(centres undefined)", "cytotoxicity": "7.7%"}, {"smiles": "CCOC(=O)Nc1ccc2c(c1)N(C(=O)CCN1CCOCC1)c1ccccc1S2=O", "note": "(centres undefined)", "cytotoxicity": "69.3% (active)"}, {"smiles": "CCCn1c(CNS(=O)(=O)c2ccc(C)cc2)nc2ccccc21", "cytotoxicity": "5.2%"}, {"smiles": "CC(=O)c1sc(NC(=O)c2ccco2)nc1-c1ccccc1", "cytotoxicity": "6.3%"}, {"smiles": "O=C(c1cccs1)N1CCOCC1", "cytotoxicity": "-26.6%"}, {"smiles": "CCOc1ccc2nc(NCCO)[nH]c2c1", "cytotoxicity": "4.8%"}, {"smiles": "O=S(=O)(NCc1ccccc1)c1cccc2nonc12", "cytotoxicity": "4.4%"}, {"smiles": "COc1ccccc1N1C(=O)C2C3C=CC(C3)C2(C)C1=O", "note": "(centres undefined)", "cytotoxicity": "-3.4%"}, {"smiles": "CCOc1ccc2[nH]c(=O)c(CN(Cc3cccs3)C(CC)c3nnnn3C(C)(C)CC)cc2c1", "note": "(centres undefined)", "cytotoxicity": "30.4%"}, {"smiles": "CC(C)(C)c1ccc(OCC(=O)NCc2ccco2)c(Br)c1", "cytotoxicity": "84.5% (active)"}, {"smiles": "CCOC(=O)c1cccc(Nc2nc(C)cc(C)n2)c1", "cytotoxicity": "0.1%"}, {"smiles": "O=S(=O)(NCCc1ccccn1)c1ccc(F)c(F)c1", "cytotoxicity": "-21.4%"}, {"smiles": "O=C(Nc1ccc2c(c1)oc1ccccc12)c1cccnc1", "cytotoxicity": "53.2% (active)"}, {"smiles": "COc1cc2ccccc2cc1C(=O)N1CCN(C)CC1", "cytotoxicity": "-4.6%"}, {"smiles": "O=C(CSc1nc2ccccc2s1)NC(=O)NCc1ccco1", "cytotoxicity": "87.6% (active)"}, {"smiles": "CCOC(=O)c1c(C)oc2c1c(C=NCC1CCCO1)c(O)c1ccccc12", "note": "(centres undefined)", "cytotoxicity": "-16.3%"}, {"smiles": "CCOC(=O)c1ccc(Oc2nc(SC)nc(N(C)C)n2)cc1", "cytotoxicity": "-21.1%"}, {"smiles": "COc1ccc(N2CC(C(=O)NC3CC(C)(C)NC(C)(C)C3)CC2=O)cc1", "note": "(centres undefined)", "cytotoxicity": "-5%"}, {"smiles": "CC(C)c1nc(SCc2ccccn2)c2c(=O)n(C)c(=O)n(C)c2n1", "cytotoxicity": "1.9%"}, {"smiles": "O=c1c2c3nc4ccccc4nc3n(/N=C/c3ccco3)c2ncn1CCC1=CCCCC1", "cytotoxicity": "30%"}, {"smiles": "C/C=C/c1ccc(Oc2nnnn2-c2ccc(C(N)=O)cc2)c(OC)c1", "cytotoxicity": "1%"}, {"smiles": "Cc1ccc(C(=O)Nc2nc3ccccc3n2CCN2CCCC2)cc1", "cytotoxicity": "-3.5%"}, {"smiles": "C=CCn1c(Cc2csc(N)n2)nnc1SCc1ccc(C(=O)OC)cc1", "cytotoxicity": "-10.3%"}, {"smiles": "CCOc1ccc(C(=O)NCc2cccnc2)cc1", "cytotoxicity": "0.5%"}, {"smiles": "Oc1ccccc1-c1cc(C(F)(F)C(F)F)[nH]n1", "cytotoxicity": "-5.1%"}, {"smiles": "Cc1cc(C)c(NC2=NCC(=O)N2C2CCCCC2)c(C)c1", "cytotoxicity": "-9.5%"}, {"smiles": "O=S(=O)(/C=C/c1ccccc1)n1cnc2ccccc21", "cytotoxicity": "40.1%"}]}]}
